Records with an inconclusive call do not appear. Unmarked numbers belong to inactive results. Calls of active or inactive are those of the source. Calls come from the whole dose curve; as a rule, active = well fitted curve in the direction sought with a large enough effect; inconclusive = small, poorly fitted or top-dose-only effect, or another doubt; inactive = no such curve, though single readings can be large; an effect the other way counts as inactive or inconclusive. *1 amine or outer side, *2 acyl side, *3 side chain or, on linkers, in order; H or OH if unused. Where a SMILES comes first, the peptide text is derived from it. Bridges are numbered along the chain shown (N, C = ends). X6 = O=C(CCC[*:2])[*:1]

For experiment [1], the system named is Zika virus NS2B-NS3 protease. The experiment in a line: Primary screen GU AMC qHTS for Zika virus inhibitors (AID 1347154). Note: nearly all actives have a fitted effect of over 70% in size. In a few lines:
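Unlinked Zika NS2B hydrophilic domain/NS3 protease domain noncovalent complex (25 nM final) in 10 mM Tris-HCl pH 8.0, 0.01% Tween 20, with AMC peptide substrate. Fluorescence (ex 340, em 450 nm) change over 15 min, room temperature; percent inhibition fitted to 4-parameter Hill equation.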

Experiment [2] is described as follows: Confirmatory screen GU Rhodamine qHTS for Zika virus inhibitors qHTS (AID 1347157). Note: potency is the fitted concentration of half-maximal effect; nearly all actives have a fitted effect of over 70% in size. The following applies: purified enzyme assay, Rhodamine110 substrate fluorescence, 15 min. An outline of the steps:
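Enzyme 25 nM in Tris-HCl pH 8.0 + 0.01% Tween 20; compounds up to 114 microM, 15 min RT dark; + Rhod110 substrate 1.5 microM; read t0 and 15 min; delta fluorescence → % inhibition → 4-parameter Hill fit.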
Background: In qHTS, concentration-response curves come from the screen itself.

The test system of experiment [3] is Zika virus NS2B-NS3 protease (unlinked complex). The experiment is described as follows: Primary screen GU Rhodamine qHTS for Zika virus inhibitors: Unlinked NS2B-NS3 protease assay (AID 1347159). Note: nearly all actives have a fitted effect of over 60% in size. Note: potency is the fitted concentration of half-maximal effect. An outline of the steps:
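Unlinked NS2B/NS3, 25 nM; Rhod110 peptide, 1.5 microM; compounds, up to 114 microM. Reaction run 15 min at RT in 10 mM Tris-HCl pH 8.0, 0.01% Tween 20; kinetic fluorescence change fitted with a 4-parameter Hill model.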

In experiment [4] the test system is Zika virus NS2B-NS3 protease (linked construct). The experiment in a line: Primary screen NINDS Rhodamine qHTS for Zika virus inhibitors (AID 1347160). Note: nearly all actives have a fitted effect of over 55% in size. Note: potency is the fitted concentration of half-maximal effect. An outline of the steps:
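Single-chain NS2B-NS3 protease, 25 nM, pH 8.0; compounds preincubated 15 min. Activity: Rhodamine110 release from 1.5 microM substrate over 15 min, room temperature, data fitted to 4-parameter Hill.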

The nature of experiment [5]: Confirmatory screen NINDS Rhodamine qHTS for Zika virus inhibitors (AID 1347161). Note: potency is the fitted concentration of half-maximal effect; nearly all actives have a fitted effect of over 60% in size. The note with it: purified enzyme assay, Rhodamine110 substrate fluorescence, 15 min. An outline of the steps:
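Each compound, titrated, sat 15 min with 25 nM linked protease before 1.5 microM Rhodamine110 substrate went in. Fluorescence gain over the next 15 min, in pH 8.0 Tris with Tween 20, gave Hill-fitted curves.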

Experiment [6] is described as follows: HepG2 cells viability qHTS for Zika virus inhibitors (AID 1347168). An outline of the steps:
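To flag cytotoxic protease inhibitors, viability is measured by ATP-dependent luminescence (CellTiter Glo) after cells attached overnight receive compound for 24 to 48 hours in DMEM with 4% FBS.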

Experiment [7] in a line: qHTS of pediatric cancer cell lines to identify multiple opportunities for drug repurposing: Primary screen for RD cells (AID 1347104). Note: nearly all actives have a fitted effect of over 55% in size. An outline of the steps:
(§1)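 ATP-based luminescence (CellTiter-Glo) quantifies viability after a 48-hour exposure. Compounds are dosed across 8 or 11 final concentrations; DMSO and 2.3 µM bortezomib serve as controls.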

Experiment [8] can be described thus: qHTS of pediatric cancer cell lines to identify multiple opportunities for drug repurposing: Primary screen for MG 63 (6-TG R) cells (AID 1347105). Note: nearly all actives have a fitted effect of over 50% in size. In a few lines:
as §1

The nature of experiment [9]: qHTS of pediatric cancer cell lines to identify multiple opportunities for drug repurposing: Primary screen for control Hh wild type fibroblast cells (AID 1347106).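 Note: series mostly up to about 46 µM; a drop in luminescence marks cytotoxicity and a rise apparent proliferation; nearly all actives have a fitted effect of over 55% in size.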 In a few lines:
(§2)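 Cells (500-1,000/well) in growth media were settled 5 h at 37 degrees C, then given compounds for 48 h. Viability was read as CellTiter-Glo luminescence. Primary runs used MIPE at 11 points (0.78 nM-46 µM) and NPC at 8 points (0.59 nM-46 µM); follow-ups used 11 points.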

Experiment [10] is described as follows: qHTS of pediatric cancer cell lines to identify multiple opportunities for drug repurposing: Primary screen for Rh30 cells (AID 1347107). Note: series mostly up to about 46 µM; nearly all actives have a fitted effect of over 75% in size. An outline of the steps: as §2
The nature of experiment [11]: qHTS of pediatric cancer cell lines to identify multiple opportunities for drug repurposing: Primary screen for Rh41 cells (AID 1347108).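 Note: series mostly up to about 46 µM; luminescence drop marks cytotoxic hits; nearly all actives have a fitted effect of over 70% in size.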 In a few lines: as §1

For the compound `COC(=O)C1=C(C)NC(C)=C(C(=O)OCCCN2CCC(c3ccccc3)(c3ccccc3)CC2)[C@H]1c1cccc([N+](=O)[O-])c1`, the compound was classed as inactive in experiment [1].

Regarding `CNc1cc(OC)c(C(=O)N[C@H]2CCN(Cc3ccccc3)[C@H]2C)cc1Cl`, the call in experiment [1] was inactive.

Regarding `CC(=O)c1c(C)cc(O)cc1O[C@@H]1O[C@H](CO)[C@@H](O)[C@H](O)[C@H]1O`, the Potency in [2] was 30.6 µM (active).

As to `CC(C)c1cc2c(c(O)c1O[C@@H]1O[C@H](CO)[C@@H](O)[C@H](O)[C@H]1O)CC1(O)CCC(O)C(C)(C)C1CC2` (stereo partly specified), the Potency was 17.1 µM (active) in experiment [2], 20 µM (active) in experiment [3], 7.94 µM (active) in [4] and 7.64 µM (active) in experiment [5]. Further, the outcome in experiment [6] was inactive.

As to `CC1(C)CC[C@]2(C(=O)O[C@@H]3O[C@H](CO)[C@@H](O)[C@H](O)[C@H]3O)CC[C@]3(C)C(=CCC4[C@@]5(C)C[C@@H](O)[C@H](O)[C@@](C)(CO)C5CC[C@]43C)C2C1` (stereo partly specified), the Potency in experiment [2] is 11.7 µM (active). Also, in experiment [3], the Potency result was “inactive”.

For the compound `CCOC(=O)C1=CC2(CC)CCCN3CCc4c(n1c1ccccc41)C32` (stereo unspecified), the outcome in experiment [1] was inactive.

Consider `CC(=O)OC(C)OC(=O)C(C)c1ccc(-c2ccccc2)c(F)c1` (stereo unspecified), for which the compound was classed as inactive in experiment [7], in experiment [8], in [9], in experiment [10], in experiment [11] and in experiment [1].

Consider `C=C1CC[C@@H]2[C@](C)(CC[C@H](O)[C@@]2(C)CCC=C(C)C)[C@@H]1Cc1c[nH]c2ccccc12`, for which the Potency entry in [3] and in experiment [4] was “inactive” in each case.

In the case of `COCCN(C)Cc1ccc2nc3sc(C(=O)N(C)C4CCCCC4)cn3c2c1`, the Potency result in [3] and in experiment [4] was “inactive” in each case.

Take `O=C1[C@H](O[C@@H]2O[C@H](CO)[C@@H](O)[C@H](O)[C@H]2O)Oc2ccccc2N1O`: the Potency entry in experiment [3] and in [4] was “inactive” each time.

With `CC(=O)N1c2ccccc2C2(O)CC3C(=O)NC(CC(C)C)C(=O)N3C12` (stereo unspecified), the Potency result in experiment [3] and in experiment [4] was “inactive” in each case.

For `O=C(NN1CCCCC1)c1nn(-c2ccc(Cl)cc2Cl)c(-c2ccc(C#Cc3ccc(C(F)(F)F)cc3)s2)c1CNS(=O)(=O)N1CCCC1`, the Potency entry in experiment [3] and in [4] was “inactive” each time.

In the case of `CC1CCC2(NC1)OC1C(=O)C3C4CCC5CC(O[C@@H]6O[C@H](CO)[C@@H](O)[C@H](O)[C@H]6O[C@@H]6O[C@@H](C)[C@H](O)[C@@H](O)[C@H]6O)CCC5(C)C4CCC3(C)C1C2C` (stereo partly specified), the Potency result in experiment [3] and in [4] was “inactive” in each case.

Take `COc1cc([C@H]2OC[C@]3(OC(C)=O)[C@@H](c4ccc(O[C@@H]5O[C@H](CO)[C@@H](O)[C@H](O)[C@H]5O)c(OC)c4)OC[C@H]23)ccc1O`: the Potency result in experiment [3] and in experiment [4] was “inactive” throughout.

Take `N#Cc1ccnc(N2C(=O)CC[C@H]2C(=O)N(c2cncc(F)c2)[C@H](C(=O)NC2CC(F)(F)C2)c2ccccc2Cl)c1`: the Potency result in [3] and in experiment [4] was “inactive” each time.

As for `CCC(=O)O[C@]1(C(=O)CCl)[C@@H](C)C[C@H]2[C@@H]3C[C@H](F)C4=CC(=O)C=C[C@]4(C)[C@@]3(F)[C@@H](O)C[C@@]21C`, the Potency entry in experiment [3] and in [4] was “inactive” throughout.

Consider `C[C@@H]1CC[C@H]2C(C)(C)[C@H](O)[C@H](O)C[C@]2(C)[C@@]12Cc1c(O)cc3c(c1O2)CNC3=O`, for which the Potency entry in [3] and in [4] was “inactive” throughout.

For `CC(=O)OCC(=O)O[C@@H]1[C@H]2[C@@H](OC(=O)c3ccccc3)[C@@H](C)C[C@]2(O)[C@H](OC(C)=O)C2(C)[C@H]3CC(C)(C)C(=O)[C@@H]3CC1(OC(C)=O)[C@@H]2OC(C)=O` (stereo partly specified), the Potency result in [3] and in experiment [4] was “inactive” in each case.

For `C[C@@H]1CC[C@]2(C)C3(C)CC[C@@]2(OC3=O)[C@@]12C[C@H](c1ccoc1)OC2=O`, the Potency entry in [3] and in experiment [4] was “inactive” throughout.

`C=CC(C)(C)C12CC3C(=O)NC(Cc4cnc[nH]4)C(=O)N3C1Nc1ccccc12` (stereo unspecified): the Potency entry in [3] and in experiment [4] was “inactive” in each case.

For `CC1CCC2(C(=O)OC3OC(CO)C(O)C(O)C3O)CCC3(C)C(=CCC4C5(C)CC(O)C(O)C(C)(C(=O)O)C5CCC43C)C2C1(C)O` (stereo unspecified), the Potency entry in experiment [3] and in experiment [4] was “inactive” each time.

For `CC[C@H](C)[C@@H]1NC(=O)[C@H](Cc2ccc(OC)cc2)NC(=O)CCCSC[C@@H](C(=O)N2CCC[C@H]2C(=O)N[C@@H](CC(C)C)C(=O)NCC(N)=O)NC(=O)[C@H](CC(N)=O)NC(=O)[C@H](CCC(N)=O)NC1=O` (Y(Me)IQNCPLG-NH2; linker N-5 via X6), the Potency result in [3] and in experiment [4] was “inactive” in each case.

For the compound `C=C1CC2[C@]3(C)C(=C(O)C(=O)[C@@]2(C)[C@]2(C(=O)OC)C(=O)C(C)OC(=O)[C@@]12C)C(C)(C)C(=O)CC3O` (stereo partly specified), the Potency result in experiment [3] and in [4] was “inactive” in each case.

`O=S(=O)(Nc1ccc(C(O)(C(F)(F)F)C(F)(F)F)cc1)c1cccs1`: the Potency entry in [3] and in experiment [4] was “inactive” throughout.

`CCCCCCc1cccc(NC(=O)[C@H](N)CCP(=O)(O)O)c1`: the Potency entry in experiment [3] and in experiment [4] was “inactive” in each case.

Regarding `CCc1nc(C(N)=O)c(Nc2ccc(N3CCC(N4CCN(C)CC4)CC3)c(OC)c2)nc1NC1CCOCC1`, the Potency entry in experiment [3] and in experiment [4] was “inactive” throughout.

Consider `CC1(C)CCC2(C(=O)OC3OC(COC4OC(CO)C(O)C(O)C4O)C(O)C(O)C3O)CCC3(C)C(=CCC4C5(C)CCC(O)C(C)(C(=O)O)C5CCC43C)C2C1O` (stereo unspecified), for which the Potency entry in experiment [3] and in [4] was “inactive” in each case.

With `C[C@@H]1O[C@@H](O[C@H]2[C@H](OC(=O)C34CCC(C)(C)CC3C3=CCC5C6(C)CC(O)C(O[C@@H]7O[C@H](CO)[C@@H](O)[C@H](O)[C@H]7O)C(C)(C(=O)O)C6CCC5(C)C3(CO)CC4)O[C@H](C)[C@H](O)[C@@H]2O)[C@H](O)[C@H](O)[C@H]1O[C@@H]1OC[C@@H](O)[C@H](O)[C@H]1O` (stereo partly specified), the Potency entry in [3] and in experiment [4] was “inactive” each time.

Consider `C=C1C[C@]23C[C@H]1CC[C@H]2[C@@]12C=C[C@H](O)[C@@](C)(C(=O)O1)[C@H]2[C@@H]3C(=O)O`, for which the Potency result in experiment [3] and in experiment [4] was “inactive” in each case.

With `COc1cc(C2c3cc(O)c(OC)cc3CC(CO)C2CO)ccc1O` (stereo unspecified), the Potency result in experiment [3] and in experiment [4] was “inactive” each time.

Consider `COc1cc(N2CCC(O)CC2)ccc1Nc1cc(Nc2ccccc2S(=O)(=O)C(C)C)c2cc[nH]c2n1`, for which the Potency entry in [3] and in experiment [4] was “inactive” in each case.

For `N#Cc1ccc2[nH]c(O)c(-c3ccc(CN4CCOCC4)cn3)c2c1`, the Potency entry in experiment [3] and in experiment [4] was “inactive” throughout.

In the case of `COc1c(C(CC(C)C)OC(C)=O)ccc(Oc2c(O)cc(C)cc2/C=C/C(C)=O)c1C(=O)O` (stereo unspecified), the results for the Potency in experiment [3] and in [4] were 7.08 µM (active) and 11.2 µM (active), respectively.

For `CN1CCC(c2c[nH]c3ccc(NC(=O)c4ccc(F)cc4)cc23)CC1`, the Potency entry in experiment [3] and in experiment [4] was “inactive” throughout.

The record behind these values is PubChem BioAssay (NCATS).
